Assay outcomes from PubChem BioAssay.
Sampled rows, rich in hits. Any-hit rate of the full collection: about 1.6%.
KCNQ2 enhance – enhances the rat KCNQ2 potassium channel. O88943. CHO-K1 KCNQ2, FluxOR thallium flux fluorescence; stronger effect = higher value. B-score at 10 µM. 310,000 tested, 0.54% active. AID 2239;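 active = fluorescence ratio B-score at least 3 SD of library B-scores, with initial fluorescence B-score within 3 of them, cut at about 5.3 in these data; same plate scores as AID 2156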;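 also: B-score of peak minus minimum over baseline fluorescence ratio after K+ and Tl+ stimulus; positive B-score means potentiation of KCNQ2 with more thallium influx and brighter signal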
KCNQ2 block – KCNQ2 (rat) channel inhibition; B-score at 10 µM; 310,000 tested, 1.1% active; AID 2156; O88943; CHO-K1 KCNQ2, FluxOR thallium flux, 20 min; stronger effect = lower value;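 active = fluorescence ratio B-score at most minus 3 library SDs, with starting brightness B-score within 2 library SDs, cut at about -5.5 in these data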
Kir21 confirm – confirmation of mouse Kir2.1 potassium channel inhibitors. shares compounds with KCNQ2 enhance. Kir2.1-expressing cells, FluxOR thallium flux fluorescence; stronger effect = lower value. Tl flux remaining, % of negative control (stronger effect = lower value), % at 10 µM. 2,300 tested, 41% active. AID 2032;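 active = Primary-screen hit whose thallium flux fell at least 3 control SD below untreated wells in both duplicates, with normal baseline fluorescence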;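 also: 0% = blank wells without stimulus and 100% = stimulated no-compound controls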
HEK293 ctr – parental HEK293 activity in Kir2.1 inhibitor counter-screen; 2,300 tested, 19% active; shares compounds with KCNQ2 enhance; FluxOR signal as % of negative control (100 = no effect), % at 10 µM; parental HEK293 cells, FluxOR thallium flux fluorescence; 0% = unstimulated blank wells;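 active = dye signal at least 3 control SD above or below untreated wells in both duplicates, raw fluorescence within 3, either direction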;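 also: percent is based on the flux ratio of peak minus minimum fluorescence over baseline F0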
CHO-K1 Tl ctr – parental CHO-K1 activity in KCNQ2 potentiator counter-screen. 1,200 tested, 43% active. parental CHO-K1 cells, FluxOR thallium flux fluorescence; zero = vehicle mean+3SD, 100% = vehicle-minus-blank window. activity increase over 3SD of controls, % at 10 µM. shares compounds with KCNQ2 enhance;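 active = signal rise of at least 3 SD above the untreated control mean, in both duplicate wells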;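 also: counter screen of KCNQ2 potentiator hits so any rise reflects channel-independent effects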
KCNQ1 sel pot – tests whether KCNQ2 potentiators also act on human KCNQ1; shares compounds with KCNQ2 enhance; CHO KCNQ1 stable, FluxOR thallium flux fluorescence; beyond 3SD, as % of vehicle-control signal; 1,200 tested, 28% active; activation over 3SD threshold, % at 10 µM;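 active = fluorescence ratio rise of at least 3 SD of vehicle wells above their mean, in both replicate wells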;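 also: 0% = vehicle mean plus 3 SD and 100% = vehicle minus unstimulated blank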
KCNQ2 pot confirm – confirmation of rat KCNQ2 potassium channel potentiators; AID 2287; potentiation, less the hit threshold, % at 10 µM; CHO-KCNQ2 cells, FluxOR thallium flux fluorescence; shares compounds with KCNQ2 enhance; 1,200 tested, 68% active;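 active = fluorescence ratio rising 3 SD or more over the vehicle control mean in both replicates, plus primary screen hit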;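 also: peak minus minimum thallium fluorescence divided by baseline after K/Tl stimulus; 0% = vehicle mean plus 3 SD and 100% = vehicle minus unstimulated blank difference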
Kir21 spec – mouse Kir2.1 off-target activity of KCNQ2 potentiators. shares compounds with KCNQ2 enhance. HEK293 Kir2.1, FluxOR thallium flux fluorescence. activity over 3SD threshold, % at 10 µM. 1,200 tested, 2% active. AID 2345;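 active = fluorescence ratio rise of at least 3 SD above the vehicle-control mean, seen in both replicates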;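 also: 0% = vehicle mean plus 3 SD and 100% = vehicle minus no-stimulus blank window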
KCNQ2 W236L MoA – potentiates the retigabine-insensitive rat KCNQ2 W236L mutant channel | shares compounds with KCNQ2 enhance | CHO KCNQ2-W236L, automated patch clamp current | current increase over 3SD of negative controls (%), stronger effect = higher value, % at 25 µM | 940 tested, 10% active | AID 2558;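 active = current increase at least 3 SD of the untreated controls above them in both duplicate recordings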
Numbers without * were called inactive.

How did O=C1c2ccccc2C(=O)N1CCCCN(C(=O)c1cc([N+](=O)[O-])cc([N+](=O)[O-])c1)c1ccc(Cl)cc1 do in these assays?
KCNQ2 block: inactive

What do the screens show for `O=C(NCc1ccccc1)c1cccc(COc2cc(Cl)ccc2Cl)c1`?
KCNQ2 block: inactive

How did Cc1c(C(=O)OCCOc2ccccc2)[nH]c2c1C(=O)CCC2 do in these assays?
KCNQ2 block: inactive

What do the screens show for `COc1cccc(/C=N/NC(=O)CSc2nnc(C)n2-c2ccccc2)c1O`?
KCNQ2 block: inactive

What do the screens show for `CSC(=S)N/N=C(\C)c1ccccc1`?
KCNQ2 enhance: 8.7*; KCNQ2 block: inactive; Kir21 confirm: inactive; HEK293 ctr: 288%*; CHO-K1 Tl ctr: -12; KCNQ1 sel pot: -12; KCNQ2 pot confirm: 26*; Kir21 spec: -15; KCNQ2 W236L MoA: 9.3%*

Results for COc1ccccc1-c1nnc(N)s1 ?
KCNQ2 enhance: 1.3; KCNQ2 block: inactive

How did COc1ccc(-c2nc(CS(=O)CC(=O)NC3CCCc4ccccc43)c(C)o2)cc1OC (centres undefined) do in these assays?
KCNQ2 block: inactive

Results for O=C(Cn1cc(S(=O)(=O)Cc2ccccc2)c2ccccc21)Nc1ccccc1 ?
KCNQ2 enhance: 0.16; KCNQ2 block: inactive

Results for S=C(NCc1ccccc1)N1CCN(Cc2ccc3c(c2)OCO3)CC1 ?
KCNQ2 block: inactive

How did O=S(=O)(c1ccc(F)cc1)N1CCC(N2CCCCCC2)CC1 do in these assays?
KCNQ2 enhance: 0.01; KCNQ2 block: inactive

What do the screens show for `CC(NC(=O)C12CC3CC(CC(C3)C1)C2)c1ccc2c(c1)OCCO2` (centres undefined)?
KCNQ2 enhance: 3.9; KCNQ2 block: inactive

What do the screens show for `CCOCCCNC(=O)c1cc2c(s1)-c1ccccc1SC2`?
KCNQ2 enhance: 0.75; KCNQ2 block: inactive

What do the screens show for `Nc1nc(C2CC2)c(Sc2sc(N)nc2C2CC2)s1`?
KCNQ2 block: inactive; Kir21 confirm: 74%*; HEK293 ctr: inactive

Results for CC(C)N=Cc1c(O)[nH]c2ccccc12 ?
KCNQ2 enhance: 0.64; KCNQ2 block: inactive

How did CCCCc1ccc(NC(=O)CC(C)C)cc1 do in these assays?
KCNQ2 enhance: 7.4*; KCNQ2 block: inactive; Kir21 confirm: inactive; HEK293 ctr: 280%*; CHO-K1 Tl ctr: -19; KCNQ1 sel pot: -2; KCNQ2 pot confirm: 94*; Kir21 spec: -21; KCNQ2 W236L MoA: inactive

What do the screens show for `CCOC(=O)c1c(-c2cccs2)csc1NC(C)=O`?
KCNQ2 block: inactive

What do the screens show for `Cc1ccc(C(=O)Sc2cccccc2=O)cc1`?
KCNQ2 enhance: 11*; KCNQ2 block: inactive; CHO-K1 Tl ctr: -12; KCNQ1 sel pot: -21; KCNQ2 pot confirm: 85*; Kir21 spec: -46; KCNQ2 W236L MoA: inactive

What do the screens show for `C/C(=N\NC(=S)NCCc1ccccc1)c1ccc(Cl)cc1Cl`?
KCNQ2 enhance: 6.2*; KCNQ2 block: inactive; Kir21 confirm: inactive; HEK293 ctr: inactive; CHO-K1 Tl ctr: 12*; KCNQ1 sel pot: -25; KCNQ2 pot confirm: -10; Kir21 spec: -24

How did Cc1cc2c(cc1S(=O)(=O)NCCc1ccccc1)NC(=O)CO2 do in these assays?
KCNQ2 enhance: 1.8; KCNQ2 block: inactive

Results for COc1ccc(CN2CCNC(=O)C2CC(=O)NCCc2nc(C)c(C)s2)cc1C (centres undefined) ?
KCNQ2 block: inactive

Results for CCN(c1ccccc1)S(=O)(=O)c1ccc(C(=O)Nc2ncccc2O)cc1 ?
KCNQ2 block: inactive

How did Cc1ccc(-n2c(SCC(=O)Nc3ccc4c5c(cccc35)CC4)nc(O)cc2=O)cc1 do in these assays?
KCNQ2 enhance: 2.3; KCNQ2 block: inactive

Results for Cc1ccc(C)c(OCCCCn2cnc3ccccc3c2=O)c1 ?
KCNQ2 block: inactive

How did COc1ccc(N2CCN(C(=O)COC(=O)c3cc(S(=O)(=O)N(C)C)ccc3N3CCCC3)CC2)cc1 do in these assays?
KCNQ2 block: inactive

How did COc1ccc(C=C(c2nc3ccccc3s2)c2nc3ccccc3s2)cc1O do in these assays?
KCNQ2 block: inactive

Results for O=C(c1ccccc1)c1ccc(OCC(O)CNCc2cccc(Cl)c2)cc1 (centres undefined) ?
KCNQ2 block: inactive; Kir21 confirm: 48%*; HEK293 ctr: inactive

What do the screens show for `NC1=NC[C@H](Cc2ccc(O)cc2)N1CCCCC1CCCCC1`?
KCNQ2 enhance: 0.01; KCNQ2 block: inactive

Results for Cc1ccc(C(C)NC(=O)c2ccc3c(c2)OCO3)cc1C (centres undefined) ?
KCNQ2 enhance: 10*; KCNQ2 block: inactive; Kir21 confirm: inactive; HEK293 ctr: inactive; CHO-K1 Tl ctr: -17; KCNQ1 sel pot: -2; KCNQ2 pot confirm: 52*; Kir21 spec: -32; KCNQ2 W236L MoA: inactive

Results for CC1CCN(C(=O)CSc2nc(C(C)C)nc3c2c(=O)n(C)c(=O)n3C)CC1 ?
KCNQ2 enhance: 27*; KCNQ2 block: inactive; Kir21 confirm: inactive; HEK293 ctr: inactive; CHO-K1 Tl ctr: 21*; KCNQ1 sel pot: -2; KCNQ2 pot confirm: 124*; Kir21 spec: -24; KCNQ2 W236L MoA: inactive

How did CC(=O)N(c1ccccc1C)C1CCCC1 do in these assays?
KCNQ2 enhance: 0.01; KCNQ2 block: inactive

What do the screens show for `CN(C)CC#CCOC(c1ccccc1)c1ccccc1`?
KCNQ2 block: inactive; Kir21 confirm: 50%*; HEK293 ctr: inactive

What do the screens show for `COc1ccc(-c2cn[nH]c2N)cc1`?
KCNQ2 enhance: 0.59; KCNQ2 block: inactive
